# In paper PMC4552634, “A New Set of Chemical Starting Points with Plasmodium falciparum Transmission-Blocking Potential for Antimalarial Drug Discovery” (PLoS ONE, 2015):
# Out of some 13,000 compounds screened, about 3,200 (25%) showed an effect of 50% or more. The list shows a part of the results.
# Test system: P. falciparum stage V gametocytes
# Design: BacTiter-Glo ATP luminescence viability of purified stage V gametocytes in 384-well plates, per cent inhibition versus DMSO
# Settings: 48 h, 5 µM; inhibitor
row,SMILES,% Inhibition [%]
1,CCc1ccc(NC(=O)c2ccc(CN3CCCN(Cc4cccc(O)c4)CC3)cc2)cc1 [TCMDC-136439],-0.6993
2,O=C(Nc1ccc(Cl)c(C(F)(F)F)c1)Nc1ccc(Cl)c(C(F)(F)F)c1 [TCMDC-137559],-42.31
3,NC1CCN(c2nc(NCCc3ccc(O)cc3)nc(NCc3ccccc3-c3ccc(C(F)(F)F)cc3)n2)CC1 [TCMDC-133442],32.82
4,CC1(C)N=C(N)N=C(N)N1OCCOc1cccc(C(F)(F)F)c1 [TCMDC-131615],4.099
5,O=C(/C=C/c1ccc(Cl)c(Cl)c1)NCCCCCN1CCC(C(=O)Nc2cccc(Cl)c2)CC1 [TCMDC-136120],-13.38
6,Cc1cc(NN=Cc2cccc(F)c2)c2cccc(C)c2n1 [TCMDC-142081],-19.79
7,COC(=O)Cn1c(C2CCN(CC3CCC(NC(=O)/C=C/c4ccc(Cl)c(Cl)c4)CC3)CC2)nc2ccccc21 (stereo not shown) [TCMDC-140297],-20.25
8,CO/C(=C\C=C\c1cc2cc(Cl)c(Cl)cc2[nH]1)C(=O)NCCCN1CCN(c2cccc(OC)c2)CC1 [TCMDC-139161],-21.84
9,CN1CCc2ccc(NC(=O)Nc3ccc(-c4ccccc4)cc3)cc2C1 [TCMDC-133725],-3.896
10,O=[N+]([O-])c1ccc(-c2ccc(C=NNc3nc(Nc4ccccc4)nc(Nc4ccccc4)n3)o2)cc1 [TCMDC-124230],-25.78
11,O=C(Nc1cccc(-c2cccc(F)c2)c1)C1CCN(Cc2ccc(O)cc2)CC1 [TCMDC-124688],48.55
12,CCOc1ccc2nc(C)cc(NN=Cc3cccc(F)c3)c2c1 [TCMDC-142093],73.55
13,Cc1cccc2[nH]c(-c3ccc(-c4ccc(NC(=O)NCc5cccc(F)c5)cc4)cc3)nc12 [TCMDC-133294],-5.117
14,CNS(=O)(=O)c1ccc(NC(=O)c2cc(-c3cccnc3)nc3ccc(Br)cc23)cc1 [TCMDC-125216],-3.498
15,COc1ccc(CNCc2ccccc2)cc1-c1ccc(OC)c(S(=O)(=O)NCCN2CCCC2)c1 [TCMDC-132250],31.04
16,O=C(/C=C/c1ccc(Cl)c(Cl)c1)NCCCCCN1CCCC(CNC(=O)c2sc3ccccc3c2Cl)C1 (stereo not shown) [TCMDC-139583],81.46
17,NS(=O)(=O)c1cccc(N=Cc2c(O)[nH]c3ccc(S(=O)(=O)Cc4c(Cl)cccc4Cl)cc23)c1 [TCMDC-135947],101.9
18,Cc1ccc(CN2CCN(Cc3cccc(NC(=O)c4ccc5ccccc5c4)c3)CC2)cc1C [TCMDC-141887],-29.11
19,Cc1cccc2nc(-c3ccc(-c4ccc(NC(=O)Nc5cccc(C#N)c5)cc4)s3)[nH]c12 [TCMDC-133189],17.89
20,CO/N=C(\C)c1ccc2c(c1)CCN(CCC1CCC(NC(=O)/C=C/c3ccc(F)cc3)CC1)CC2 (stereo not shown) [TCMDC-139922],-74.19
21,N#Cc1ccc(CN2CCC(Oc3ccc(NC(=O)c4ccco4)cc3Cl)C2)cc1 (stereo not shown) [TCMDC-133963],28.15
22,CCn1c(-c2nonc2N)nc2c(-c3cccc(NC(=O)Nc4ccc(C(F)(F)F)cc4)c3)ncc(OCCCN)c21 [TCMDC-136179],115.3
23,c1ccc2c(C3CCN(CCCCOc4ccc5c(c4)CCN(CC4CC4)CC5)CC3)c[nH]c2c1 [TCMDC-136244],103.6
24,Clc1ccc(Sc2cncnc2N2CCOCC2)cc1 [TCMDC-137279],19.11

row,SMILES,% Inhibition [%]
1,CC(NCC(O)Cn1c2ccccc2c2ccccc21)c1ccccc1 (stereo not shown) [TCMDC-124073],13.55
2,CC1(CCCCN2CC=C(c3c[nH]c4ccccc34)CC2)C(=O)Nc2ccccc21 (stereo not shown) [TCMDC-140717],-30.41
3,COc1ccccc1-c1csc(C(=O)NCC2CCN(Cc3ccc(C(C)C)cc3)C2)c1 (stereo not drawn) [TCMDC-134510],-33.71
4,N#CCCn1nc(-c2ccc(Cl)cc2)c2c(c1=O)CCCC2 [TCMDC-123668],-3.378
5,C=Cc1cc(NC(=O)N2CCc3cc(OC)c(C(F)(F)F)cc32)cc(-c2cccnc2)c1 [TCMDC-139030],-6.517
6,O=C(NCC1CCN(Cc2cccc(C(F)(F)F)c2)C1)c1cc(-c2cccc(Cl)c2)cs1 (stereo not shown) [TCMDC-134485],50.21
7,COc1ccc(OC)c(NC(=O)c2c(-c3c(F)cccc3Cl)noc2C)c1 [TCMDC-123664],2.719
8,COc1ccc(COc2cc(NCCCN)nc3ccccc23)cc1 [TCMDC-139286],99.04
9,O=C(Nc1ccc(OC(F)(F)F)cc1)Nc1ccc([N+](=O)[O-])cc1 [TCMDC-123714],-87.78
10,Fc1ccc2c(NN=Cc3ccccc3F)ccnc2c1 [TCMDC-142018],101.1
11,O=C(/C=C/c1ccc(Cl)c(Cl)c1)N1CCC(NCc2ccc3[nH]ccc3c2)CC1 [TCMDC-134198],36.44
12,Fc1c(CNCC2CCN(CC3CCCCC3)CC2)cccc1C(F)(F)F [TCMDC-141348],4.763
13,CCOc1cc(Cc2cnc(N)nc2N)cc(OCC)c1-n1cccc1 [TCMDC-137295],0.7486
14,OC(CNc1ccnc(Nc2cccc(Cl)c2)n1)c1ccc(C(F)(F)F)cc1 (stereo not drawn) [TCMDC-136596],-49.28
15,CC(=O)Nc1nc(C(=O)Nc2cccc(-c3ccc(-c4nc5ccccc5[nH]4)cc3)c2)cs1 [TCMDC-137127],61.93
16,O=C(Nc1cccc(-c2ccc(-c3nc4ccc(F)cc4[nH]3)cc2)c1)c1ccoc1 [TCMDC-136843],-15.37
17,CC1(C)CN2CCCC2c2cc(NC(=O)/C=C/c3ccccc3Cl)ccc21 (stereo not shown) [TCMDC-139348],26.85
18,Cc1cccc2nc(-c3ccc(-c4cccc(CN5CCCC(N)C5)c4)s3)[nH]c12.O=C(O)C(F)(F)F (stereo not shown) [TCMDC-133874],63.62
19,Nc1nc(N)c2c(ccc3c2ccn3Cc2ccccc2)n1 [TCMDC-141977],66.05
20,Nc1c2ccccc2nc2cc(Cl)ccc12 [TCMDC-141999],16.16
21,COc1ccccc1C1CCN(C2CCC(NC(=O)c3ccc4nc(-c5ccc(C)cc5)[nH]c4c3)CC2)CC1 (stereo not shown) [TCMDC-133556],115.6
22,CC1CN(c2ccc(NC(=O)c3ccsc3)cc2C(=O)N2CCN(Cc3ccc(C(C)(C)C)cc3)CC2)CC(C)O1 (stereo not drawn) [TCMDC-139281],17.04
23,Cc1nc2ccc3ccc(CNc4ccc(C#N)cc4)cc3c2c(=O)[nH]1 [TCMDC-137846],-36.65
24,CC(=O)Nc1ncc(C(=O)Nc2ccc(-c3cccc(-c4nc5ccc(F)cc5[nH]4)c3)cc2)s1 [TCMDC-136912],21.3

row,SMILES,% Inhibition [%]
1,Oc1cc2c(cc1CN1CCN(Cc3cccs3)CC1)CCC2 [TCMDC-125012],1.025
2,O=C(Nc1cccc(CN2CCCN(Cc3ncc[nH]3)CC2)c1)c1cc2ccccc2s1 [TCMDC-141877],80.03
3,O=C(Nc1nc2cc(S(=O)(=O)NCc3ccc(Cl)c(Cl)c3)ccc2n1CCCn1ccnc1)c1ccc(Cl)cc1 [TCMDC-141625],-7.697
4,COc1cc(CNCCCCCCNCc2cc(OC)cc3ccccc23)c2ccccc2c1 [TCMDC-137823],16.43
5,Cc1c(N)ccc2[nH]c(-c3ccc(N)cc3)nc12 [TCMDC-124242],91.56
6,CC12CCC(CN(CC(O)Cn3c4ccccc4c4cc(I)ccc43)C1)C2(C)C (stereo not shown) [TCMDC-124075],-73.11
7,Cc1noc(C)c1-c1cccc(CNCc2ccc(-c3ccc(-c4nc5ccccc5[nH]4)s3)cc2)c1.O=C(O)C(F)(F)F [TCMDC-133049],5.306
8,CC(=O)NC1=NC(C)(C)N(OCc2ccc(Cl)c(Cl)c2)C(NC(C)=O)=N1 [TCMDC-131594],-1.877
9,Cc1[nH]c(C)c(-c2ccc(-c3ccc4c(c3)OCO4)nc2)c(=O)c1Br [TCMDC-136161],79.48
10,COc1ccc(-c2ccc(CNC3Cc4ccccc4C3)cc2)cc1S(=O)(=O)NCCN1CCCC1 [TCMDC-132472],95.39
11,Cc1cc(NC(=O)c2cccs2)ccc1OC1CCN(Cc2ccccc2)CC1 [TCMDC-133988],37.37
12,Cc1ccc(-c2ccc3c(c2)C=C(C(=O)NC2CCN(CCNC(=O)c4cccs4)CC2)CCC3)cc1 [TCMDC-141949],-0.2388
13,CN(C)c1ccc(-c2csc(C(=O)NC3CCN(Cc4ccc(C(C)(C)C)cc4)C3)c2)cc1 (stereo not drawn) [TCMDC-134476],63.77
14,Cc1ccc2[nH]c3c(NCCN(C)C)ncnc3c2c1 [TCMDC-124581],-20.4
15,C[C@H](Cc1ccc(OCCCCCCOc2ccc(C[C@@H](C)NC(=O)[C@H](O)c3cccc(Cl)c3)cc2)cc1)NC[C@H](O)c1cccc(Cl)c1 [TCMDC-131571],-3.505
16,NC(N)=NN=Cc1c2ccccc2c(Cl)c2c(Cl)cccc12 [TCMDC-137898],83.04
17,COc1ccccc1CCNC(=O)c1cc(Br)cc(N2CCN(c3ccncc3)CC2)c1 [TCMDC-135148],-33.58
18,CN1Cc2cc(NC(=O)/C=C/c3ccccc3Cl)ccc2C(C)(C)C1 [TCMDC-139315],78.19
19,Cc1cc(C2NC(=O)c3ccccc3N2)c(C)n1-c1ccc2c(c1)OCO2 (stereo not shown) [TCMDC-125051],5.355
20,O=C(O)CNCC(O)c1ccccc1 (stereo not drawn) [TCMDC-131775],4.722
21,O=C(Cc1ccc[n+]([O-])c1)Nc1cccc(-c2cccc(-c3nc4cc(F)ccc4[nH]3)c2)c1 [TCMDC-136989],-50
22,Nc1cccc(CNCc2ccc(-c3cccc(-c4nc5ccc(C(F)(F)F)cc5[nH]4)c3)cc2)c1 [TCMDC-132929],-69.76
